Integrin act MD – activates integrin-mediated alleviation for muscular dystrophy; Potency, µM (top dose mostly 38.3 µM), without a hit: top-dose activation, most hits filed as activators; alpha7betagal myoblasts, beta-gal FDG fluorescence, 48 h; 350,000 tested, 0.064% active;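 note: 100% = response of the positive control SU9516; nearly all actives have a fitted effect of over 60% in size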
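Alpha7betagal+/- myoblasts (passage 13) were plated 16-24 hr, then exposed to compounds (1:260 dilution of DMSO stock) for 48 hours at 37C. After MPER lysis, β-galactosidase reporter activity was read as FDG fluorescence (ex 480/em 540) after 30 minutes.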
GLP1R cytotox – cytotoxic in the GLP-1 receptor inverse agonist counter-screen; Potency, µM (doses to about 38.3 µM), without a hit: at the top dose activity change, negative = inhibition, most hits filed as inhibitors; 410,000 tested, 0.13% active; AID 624418; HEK293 cAMP-luciferase reporter cells, luminescence, 24 h;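 note: loss of luciferase light is scored as toxicity; % is set by controls: 0 for no effect and ±100 for the full control effect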
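1536-well qHTS counterscreen of the MLSMR; 200 cells/uL, 12 h pre-incubation, 23 nL cpd, 24 h at 37 deg C 5% CO2, luciferase detection reagent, 12 min RT, luminescence. Inhibition = undesired.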
BRCA1 expr up – activators of BRCA1 expression; 380,000 tested, 1.1% active; MCF7-BRCA1-FFLuc reporter, luminescence, 48 h; response scale: scaled: vehicle 0%, 10 µM genistein 100%; AID 624202; Potency, µM (doses to about 46.1 µM), for the others: at the highest dose activation, usual class: activators; note: nearly all actives have a fitted effect of over 80% in size
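MCF7-BRCA1-FFLuc, 2000 cells/well; 2 h attach, 37 °C/5% CO2; compound 48 h; luciferase substrate 15 min; luminescence end-point. Norm. to genistein 10 microM max activation and DMSO; concentration-response curves fitted.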
GLP1R inv ag – inverse agonists of human GLP-1 receptor; P43220; HEK293 GLP-1R CRE-luciferase, luminescence, 24 h; GLP-1R form is constitutively active; Potency, µM (top dose mostly 38.3 µM), for inactives: at the highest dose activity change, negative = inhibition, most hits filed as inhibitors; 410,000 tested, 1.6% active; AID 624417; note: % is set by controls: 0 for no effect and ±100 for the full control effect; nearly all actives have a fitted effect of over 55% in size
Target sequence (P43220 whole entry, looked up): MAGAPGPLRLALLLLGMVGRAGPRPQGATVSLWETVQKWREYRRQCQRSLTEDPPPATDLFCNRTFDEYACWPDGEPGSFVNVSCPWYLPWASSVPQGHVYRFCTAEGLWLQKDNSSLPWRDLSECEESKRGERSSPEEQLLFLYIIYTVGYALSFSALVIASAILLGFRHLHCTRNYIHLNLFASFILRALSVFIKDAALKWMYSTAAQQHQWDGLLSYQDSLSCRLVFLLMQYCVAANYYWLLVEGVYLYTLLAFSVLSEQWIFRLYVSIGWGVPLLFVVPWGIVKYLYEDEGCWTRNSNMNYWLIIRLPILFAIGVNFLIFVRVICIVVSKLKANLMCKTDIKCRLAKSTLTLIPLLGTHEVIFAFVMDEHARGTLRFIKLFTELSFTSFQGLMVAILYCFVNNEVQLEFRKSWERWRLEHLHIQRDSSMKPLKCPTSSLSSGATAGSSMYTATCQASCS
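GLP-1R inverse agonism mode: basal reporter luminescence in engineered HEK293 cells measured after one day of compound exposure at 37 deg C, with a 12 min room-temperature detection step.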
GLP1R ag – agonists of human GLP-1 receptor | P43220 | HEK293 GLP-1R CRE-luciferase, luminescence, 4-6 h; cells express a hypersensitive GLP-1R form | Potency, µM (top dose mostly 45.6 µM), without a hit: top-dose activation, actives largely listed as activators | 380,000 tested, 0.007% active | AID 624172; note: % of control where 0% means no effect
An asterisk follows results filed as active; i = inactive; ? = inconclusive; / = no result given; [ ] = another dose, or the depositor's remark. Compounds with a hit are over-represented: about 2.7% of the library has one in this group of screens. Calls come from the whole dose curve; as a rule, active = well fitted curve in the direction sought with a large enough effect; inconclusive = small, poorly fitted or top-dose-only effect, or another doubt; inactive = no such curve, though single readings can be large; an effect the other way counts as inactive or inconclusive. Potency is the fitted concentration of half-maximal effect.

SMILES	Integrin act MD	GLP1R cytotox	BRCA1 expr up	GLP1R inv ag	GLP1R ag
CNC(=O)c1cc(-c2cccs2)on1	/	/	-33.5%	/	/
O=C(NCCc1ccccc1)c1ccccc1[N+](=O)[O-]	6.4%	2.0%	0.0%	20.9%	0.7%
CCCNc1nc(N)nc(-c2cc(Cl)ccc2OC)n1	-26.4%	-7.6%	1.8%	10.7%	6.2%
COc1cccc(NC(CNS(=O)(=O)c2ccc(Cl)cc2)c2ccccc2)c1 (configuration not stated)	/	?	/	10µM*	/
CCCCN1CC(COCc2ccccc2)Oc2cccc(F)c2S1(=O)=O (configuration not stated)	-16.2%	9.2%	0.0%	?	-7.4%
CCOc1ccc(NC(=O)Cn2c(=O)oc3cc(S(=O)(=O)N4CCC(C)CC4)ccc32)cc1	/	-2.6%	/	-10.7%	/
CCCCS/C(N)=N/N=C/c1ccccc1O	-11.5%	2.82µM*	7.94µM*	?	24.6%
COc1cccc(C(=O)Nc2nnc(-c3ccc(Cl)cc3)o2)c1	0.0%	-28.7%	3.3%	10µM*	-2.4%
CO/N=C(\Cn1ncc(N2CCCC2)c(Br)c1=O)c1ccc(Cl)cc1	-8.0%	-18.4%	-12.4%	11.2µM*	13.0%
OCCn1c(-c2ccc3c(c2)OCO3)csc1=Nc1ccccc1	0.0%	-29.1%	-51.4%	3.55µM*	-1.8%
Cc1ccc2c(c1)CCCN2C(=O)c1cnn2c1NC(=C1CC1)C=C2C(F)F	/	/	-46.1%	/	/
CCN(c1ccccc1)S(=O)(=O)c1cc(C(=O)Nc2ccc(F)c(F)c2)ccc1F	-35.4%	?	-54.6%	1.41µM*	-2.5%
COc1ccccc1OC(C)C(=O)N1CCN(CCc2ccccn2)CC1 (configuration not stated)	/	3.5%	/	-3.0%	/
CCOC(=O)c1csc(NC(=O)c2ccccc2)n1	12.6%	4.6%	3.98µM*	-3.6%	1.0%
Cc1ccc(C)c(N=Nc2nc3ccccc3n2C)c1	-15.5%	?	5.3%	?	5.8%
O=C(Cc1ccccc1)Nc1cc2c(cc1Cl)OCCCO2	-7.5%	-15.5%	3.16µM*	8.2%	6.5%
c1ccc2c(c1)nnn2-c1ncnc2sc3c(c12)CCCC3	-14.8%	-6.3%	-15.2%	4.6%	9.2%
Cc1nnc(N2C(=O)c3oc4ccccc4c(=O)c3C2c2ccc(F)cc2)s1 (configuration not stated)	/	1.9%	/	-3.7%	/
c1ccc(CN2CCN(c3nc(-c4ccccc4)nc4ccccc34)CC2)cc1	-27.0%	5.0%	-27.1%	3.55µM*	0.2%
CC(O)CNc1nc2ccccc2n1-c1ncnc2sc3c(c12)CCC3 (configuration not stated)	?	?	-64.1%	10µM*	0.3%
O=C(NC(NC(=O)c1ccccc1)c1cccc([N+](=O)[O-])c1)c1ccccc1	42.4%	-3.1%	5.3%	10.5%	12.5%
Cc1nc2sc(C(N)=O)c(N)c2c(C)c1CC(=O)c1ccccc1	27.0%	-19.6%	11.2µM*	?	-0.4%
O=C(CNc1ccc(C(F)(F)F)cc1)Nc1cccc(S(=O)(=O)N2CCCCC2)c1	-35.4%	-20.3%	-55.0%	3.98µM*	-3.3%
Cc1cccc(N(CC(=O)NC2CCCC2)C(=O)c2nsc(Cl)c2Cl)c1C	-37.7%	-0.5%	-37.4%	?	7.9%
CCCN(CCC)CCCNC(=O)c1nn(C)c2c1CS(=O)(=O)c1ccccc1-2	/	7.1%	/	16.1%	/
SMILES	Integrin act MD	GLP1R cytotox	BRCA1 expr up	GLP1R inv ag	GLP1R ag
O=C(NCCSc1ccccc1)c1cncc(Br)c1	-8.0%	1.3%	7.94µM*	0.7%	3.0%
O=C(CNC(=O)C1COc2ccccc2O1)N/N=C\c1ccc(Br)cc1 (configuration not stated)	-11.6%	3.1%	11.8%	10µM*	13.1%
COC(=O)N/N=C/c1ccc(-c2ccc(C)c(Cl)c2)o1	14.8%	0.2%	38.6%	15.1%	-8.0%
NC(=O)c1ccc(-c2ncc(-c3ccccc3)o2)cc1	?	5.3%	?	5.62µM*	-4.7%
COc1ccc(/C=C2\SC(=O)N(CCNC(=O)C3CC4C=CC3C4)C2=O)cc1 (configuration not stated)	4.3%	-6.4%	5.62µM*	?	8.8%
CN(C)CCCN(Cc1ccccc1)C(=S)Nc1ccc(SC(F)F)cc1	-61.6%	-24.9%	-22.9%	11.2µM*	15.3%
O=C(Nc1ccccc1F)c1ccc([N+](=O)[O-])s1	12.6µM*	-9.3%	-98.5%	1.5%	0.0%
Nc1c(C(=O)N2CCCCC2)sc2nc3c(cc12)CCCC3	?	9.4%	5.62µM*	4.8%	11.2%
O/N=C(/CBr)c1ccc2ccccc2c1	/	/	5.2%	/	/
O=C(NNC(=O)c1cc(-c2cccnc2)nc2ccccc12)Nc1ccc(Cl)cc1	-21.9%	-1.0%[0.307 µM]	-20.9%	9.0%[0.307 µM]	-21.6%
CCCC(c1nnnn1CCOC)N1CCN(c2nc3ccccc3s2)CC1 (configuration not stated)	4.4%	21.4%	0.0%	-0.6%	8.7%
C=C1C(=O)O[C@H]2C[C@]3(C)C([C@@H](OC(=O)/C(C)=C/C)[C@H]12)[C@](C)(O)CC[C@H]3O (some centres not stated)	-38.5%	2.9%	-28.5%	3.7%	-5.6%
COc1ccccc1N1CCN(C(=O)c2cc(-c3ccc(F)cc3)[nH]c2C)CC1	?	?	-51.0%	11.2µM*	-0.2%
OC(COc1ccccc1)CN1CCCCC1 (configuration not stated)	2.6%	5.9%	1.2%	7.2%	8.0%
CCN(Cc1ccccc1)S(=O)(=O)c1ccc(N2CCCCS2(=O)=O)cc1	/	0.0%	/	-24.5%	/
Cc1coc2cc3oc(=O)c(CC(=O)NCc4cccc(Cl)c4)c(C)c3cc12	/	11.0%	/	-3.8%	/
C/C(Cl)=C\Cn1c(O)c(N=NC(N)=S)c2cc(Br)ccc21	-64.8%	-26.0%	-87.8%	8.91µM*	21.9%
Cc1sc2nc3ccc(NCc4ccco4)nn3c(=O)c2c1C	-21.5%	i	20.2%	57.1%	1.4%
CCCC(=O)O[C@]1(C(=O)CCl)[C@H](C)C[C@@H]2[C@H]3CCC4=CC(=O)C=C[C@]4(C)[C@@]3(F)C(=O)C[C@@]21C	/	/	/	/	-2.2%
Cc1cc(C)c(C)c(N=Nc2nc3ccccc3n2C)c1C	-36.2%	?	-15.2%	7.94µM*	19.2%
O=C(Cc1ccccc1)Nc1ccc2c(c1)OC1(CCCC1)O2	-8.5%	-10.0%	3.98µM*	?	17.0%
CCSc1nnc(NC(=O)c2ccccc2C)s1	23.8%	-7.4%	10µM*	-22.4%	6.1%
Cc1ccc(CN2CCN(C(=O)c3cccc4ccccc34)CC2)cc1	-2.2%	-1.6%	-31.7%	3.98µM*	12.2%
